# Only a selection was taken, and the strongest signals are over-represented in it overall.
# Columns and labels:
# Assay in all cases: glycan array binding signal (z-score within array); higher = stronger binding
# Conditions in all cases: glycan notation: IUPAC condensed, linker removed
# [1] = target: Fuc(a1-2)Gal(b1-3)GalNAc(a1-3)[Fuc(a1-2)]Gal(b1-4)GlcNAc
# Outline: (§1)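 Columns mapping to the same glycan were averaged after glycan names were converted to IUPAC-condensed notation. The data come from 3228 arrays in the Consortium for Functional Glycomics database, limited to those with an available protein sequence. Binding is reported as a within-array Z-score averaged across arrays of one protein sequence and across linkers.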
# [2] = target: Fuc(a1-2)Gal(b1-4)Fuc(a1-3)]GlcNAc(b1-2)Man(a1-3)[Fuc(a1-2)Gal(b1-4)[Fuc(a1-3)]GlcNAc(b1-2)Man(a1-6)]Man(b1-4)GlcNAc(b1-4)GlcNAc
# Outline: as §1
# [3] = target: Fuc(a1-2)Gal6S(b1-4)Glc6S
# Outline: as §1
# [4] = target: Fuc(a1-2)[GalNAc(a1-4)]Gal(b1-4)GlcNAc
# Outline: as §1
# [5] = target: Fuc(a1-3)[Gal(b1-4)]Glc6S
# Outline: as §1
# [6] = target: Fuc(a1-3)[Gal(b1-4)]GlcNAc(b1-2)Man(a1-3)[Fuc(a1-3)[Gal(b1-4)]GlcNAc(b1-2)Man(a1-6)]Man(b1-4)GlcNAc(b1-4)GlcNAc
# Outline: as §1
# [7] = target: Fuc(a1-3)[Gal(b1-4)]GlcNAc(b1-3)Gal(b1-4)[Fuc(a1-3)]GlcNAc(b1-3)Gal(b1-4)[Fuc(a1-3)]GlcNAc
# Outline: as §1
# [8] = target: Fuc(a1-3)[Gal(b1-4)]GlcNAc(b1-4)Gal(b1-4)[Fuc(a1-3)]GlcNAc
# Outline: as §1
# Fuc(a1-4)GlcNAc = target: Fuc(a1-4)GlcNAc
# Outline: as §1
# Fuc(b1-3)GlcNAc = target: Fuc(b1-3)GlcNAc
# Outline: as §1
# Gal(a1-3)Gal = target: Gal(a1-3)Gal
# Outline: as §1
# [9] = target: Gal(a1-3)Gal(b1-4)GlcNAc(b1-2)Man(a1-3)[Gal(a1-3)Gal(b1-4)GlcNAc(b1-2)Man(a1-6)]Man(b1-4)GlcNAc(b1-4)GlcNAc
# Outline: as §1
# [10] = target: Gal(a1-3)Gal(b1-4)[Fuc(a1-3)]GlcNAc
# Outline: as §1
# [11] = target: Gal(a1-3)Gal(b1-4)[Fuc(a1-3)]GlcNAc(b1-2)Man(a1-3)[Gal(a1-3)Gal(b1-4)[Fuc(a1-3)]GlcNAc(b1-2)Man(a1-6)]Man(b1-4)GlcNAc(b1-4)GlcNAc
# Outline: as §1
# [12] = target: Gal(a1-4)Gal(b1-3)GlcNAc(b1-2)Man(a1-3)[Gal(a1-4)Gal(b1-3)GlcNAc(b1-2)Man(a1-6)]Man(b1-4)GlcNAc(b1-4)GlcNAc
# Outline: as §1
# Gal(a1-4)Gal(b1-4)GlcNAc = target: Gal(a1-4)Gal(b1-4)GlcNAc
# Outline: as §1
# [13] = target: Gal(a1-4)Gal(b1-4)GlcNAc(b1-2)Man(a1-3)[Gal(a1-4)Gal(b1-4)GlcNAc(b1-2)Man(a1-6)]Man(b1-4)GlcNAc(b1-4)GlcNAc
# Outline: as §1
# Gal(a1-4)GlcNAc = target: Gal(a1-4)GlcNAc
# Outline: as §1
# Gal(b1-3)GlcNAc(b1-2)Man = target: Gal(b1-3)GlcNAc(b1-2)Man
# Outline: as §1
# [14] = target: Gal(b1-3)GlcNAc(b1-3)Gal(b1-4)Glc
# Outline: as §1
# [15] = target: Gal(b1-3)GlcNAc(b1-3)Gal(b1-4)GlcNAc
# Outline: as §1
# [16] = target: Gal(b1-3)GlcNAc(b1-3)GalNAc
# Outline: as §1
# [17] = target: Gal(b1-3)[GlcNAc(b1-6)]GalNAc
# Outline: as §1
# [18] = target: Gal(b1-4)GlcNAc(b1-3)[Gal(b1-4)GlcNAc(b1-6)]GalNAc
# Outline: as §1
# Gal(b1-4)GlcNAc6P = target: Gal(b1-4)GlcNAc6P
# Outline: as §1
# GalNAc(a1-3)Gal = target: GalNAc(a1-3)Gal
# Outline: as §1
# GalNAc(a1-3)GalNAc = target: GalNAc(a1-3)GalNAc
# Outline: as §1
# [19] = target: GalNAc(a1-3)GalNAc(a1-3)Gal(a1-4)Gal(b1-4)GlcNAc
# Outline: as §1
# [20] = target: GalNAc(b1-3)Gal(a1-6)Gal(b1-4)Glc
# Outline: as §1
# GalNAc(b1-3)GalNAc = target: GalNAc(b1-3)GalNAc
# Outline: as §1
# [21] = target: GalNAc(b1-4)GlcNAc(b1-2)Man
# Outline: as §1
# [22] = target: GlcNAc(a1-3)Gal(b1-4)GlcNAc
# Outline: as §1
# [23] = target: GlcNAc(b1-2)[GlcNAc(b1-6)]Man(a1-6)[GlcNAc(b1-2)Man(a1-3)]Man(b1-4)GlcNAc(b1-4)GlcNAc
# Outline: as §1
# [24] = target: GlcNAc(b1-3)Gal(b1-4)GlcNAc(b1-3)Gal(b1-4)GlcNAc(b1-2)[GlcNAc(b1-3)Gal(b1-4)GlcNAc(b1-3)Gal(b1-4)GlcNAc(b1-6)]Man(a1-6)[GlcNAc(b1-3)Gal(b1-4)GlcNAc(b1-3)Gal(b1-4)GlcNAc(b1-2)Man(a1-3)]Man(b1-4)GlcNAc(b1-4)[Fuc(a1-6)]GlcNAc
# Outline: as §1
# [25] = target: GlcNAc(b1-3)Gal(b1-4)GlcNAc(b1-6)[GlcNAc(b1-3)]Gal(b1-4)GlcNAc
# Outline: as §1
# GlcNAc(b1-3)Man = target: GlcNAc(b1-3)Man
# Outline: as §1
# Kdn(a2-3)Gal(b1-3)GalNAc = target: Kdn(a2-3)Gal(b1-3)GalNAc
# Outline: as §1
# [26] = target: Man(a1-2)Man(a1-3)[Man(a1-2)Man(a1-6)]Man(a1-6)[Man(a1-2)Man(a1-2)Man(a1-3)]Man(b1-4)GlcNAc(b1-4)GlcNAc
# Outline: as §1
# [27] = target: Man(a1-2)Man(a1-6)[Man(a1-3)]Man(a1-6)[Man(a1-2)Man(a1-2)Man(a1-3)]Man(b1-4)GlcNAc(b1-4)GlcNAc
# Outline: as §1
# [28] = target: Man(a1-3)[Man(a1-6)]Man(b1-4)GlcNAc(b1-4)[Fuc(a1-6)]GlcNAc
# Outline: as §1
# [29] = target: Neu5Ac(a2-3)Gal(b1-3)GlcNAc(b1-3)Gal(b1-3)GlcNAc
# Outline: as §1
# [30] = target: Neu5Ac(a2-3)Gal(b1-4)GlcNAc(b1-2)Man(a1-3)[Neu5Ac(a2-3)Gal(b1-4)GlcNAc(b1-2)Man(a1-6)]Man(b1-4)GlcNAc(b1-4)[Fuc(a1-6)]GlcNAc
# Outline: as §1
# [31] = target: Neu5Ac(a2-3)Gal(b1-4)GlcNAc(b1-2)Man(a1-3)[Neu5Ac(a2-6)Gal(b1-4)GlcNAc(b1-2)Man(a1-6)]Man(b1-4)GlcNAc(b1-4)GlcNAc
# Outline: as §1
# [32] = target: Neu5Ac(a2-3)Gal(b1-4)GlcNAc(b1-3)Gal(b1-4)GlcNAc(b1-3)Gal(b1-4)GlcNAc
# Outline: as §1
# [33] = target: Neu5Ac(a2-3)Gal(b1-4)GlcNAc(b1-3)Gal(b1-4)GlcNAc(b1-3)Gal(b1-4)GlcNAc(b1-2)Man(a1-3)[Neu5Ac(a2-3)Gal(b1-4)GlcNAc(b1-3)Gal(b1-4)GlcNAc(b1-3)Gal(b1-4)GlcNAc(b1-2)Man(a1-6)]GalNAc
# Outline: as §1
# [34] = target: Neu5Ac(a2-3)Gal(b1-4)[Fuc(a1-3)]GlcNAc(b1-2)Man
# Outline: as §1
# [35] = target: Neu5Ac(a2-6)Gal(b1-4)GlcNAc(b1-2)Man(a1-6)[Gal(b1-4)GlcNAc(b1-2)Man(a1-3)]Man(b1-4)GlcNAc(b1-4)GlcNAc
# Outline: as §1
# [36] = target: Neu5Ac(a2-6)Gal(b1-4)GlcNAc(b1-3)Gal(b1-4)GlcNAc(b1-6)[Gal(b1-3)]GalNAc
# Outline: as §1
# [37] = target: Neu5Ac(a2-6)Gal(b1-4)GlcNAc(b1-3)GalNAc
# Outline: as §1
# [38] = target: Neu5Ac(a2-6)GalNAc(b1-4)GlcNAc6S
# Outline: as §1
# [39] = target: Neu5Gc(a2-3)Gal(b1-3)GlcNAc
# Outline: as §1
# [40] = target: Neu5Gc(a2-3)Gal(b1-4)[Fuc(a1-3)]GlcNAc
# Outline: as §1
# [41] = target: Neu5Gc(b2-6)Gal(b1-4)GlcNAc
# Outline: as §1
binder,measurement,setting,value
GSL-I (Griffonia simplicifolia) (protein) FNLPNFWSDVKDNIIFQGDANTTAGTLQLCKTNQYGNPLQYRAGRALYSDPVQLWDNKTGSVASFYTEFTFFLKITGDGPADGLAFFLAPPDSDVKDAGAYLGLFNKSTATQPSKNQVVAVEFDTWKNTDFPEPSYRHIGINVNSIVSVATKRWEDSDIFSGKIATARISYDGSAKILTVVLSYPDGADYILSHSVDLSKNLPNPIRVGISASTGANQFLTVYVLSWRFSSALQSTSVNAAMGPEIIRTVV,glycan array binding signal (z-score),[1],-0.242
same,glycan array binding signal (z-score),[2],0.367
same,glycan array binding signal (z-score),[3],-0.216
same,glycan array binding signal (z-score),[4],7.04
same,glycan array binding signal (z-score),[5],-0.16
same,glycan array binding signal (z-score),[6],-0.232
same,glycan array binding signal (z-score),[7],-0.188
same,glycan array binding signal (z-score),[8],-0.311
same,glycan array binding signal (z-score),Fuc(a1-4)GlcNAc,-0.215
same,glycan array binding signal (z-score),Fuc(b1-3)GlcNAc,-0.236
same,glycan array binding signal (z-score),Gal(a1-3)Gal,0.597
same,glycan array binding signal (z-score),[9],5.7
same,glycan array binding signal (z-score),[10],3.4
same,glycan array binding signal (z-score),[11],0.283
same,glycan array binding signal (z-score),[12],9.69
same,glycan array binding signal (z-score),Gal(a1-4)Gal(b1-4)GlcNAc,1.82
same,glycan array binding signal (z-score),[13],3.15
same,glycan array binding signal (z-score),Gal(a1-4)GlcNAc,4.53
same,glycan array binding signal (z-score),Gal(b1-3)GlcNAc(b1-2)Man,-0.124
same,glycan array binding signal (z-score),[14],-0.194
same,glycan array binding signal (z-score),[15],-0.226
same,glycan array binding signal (z-score),[16],-0.203
same,glycan array binding signal (z-score),[17],-0.102
same,glycan array binding signal (z-score),[18],-0.312
same,glycan array binding signal (z-score),Gal(b1-4)GlcNAc6P,-0.178
same,glycan array binding signal (z-score),GalNAc(a1-3)Gal,6.1
same,glycan array binding signal (z-score),GalNAc(a1-3)GalNAc,2.08
same,glycan array binding signal (z-score),[19],1.85
same,glycan array binding signal (z-score),[20],-0.191
same,glycan array binding signal (z-score),GalNAc(b1-3)GalNAc,-0.272
same,glycan array binding signal (z-score),[21],-0.143
same,glycan array binding signal (z-score),[22],-0.199
same,glycan array binding signal (z-score),[23],-0.121
same,glycan array binding signal (z-score),[24],0.036
same,glycan array binding signal (z-score),[25],-0.255
same,glycan array binding signal (z-score),GlcNAc(b1-3)Man,-0.193
same,glycan array binding signal (z-score),Kdn(a2-3)Gal(b1-3)GalNAc,-0.069
same,glycan array binding signal (z-score),[26],-0.033
same,glycan array binding signal (z-score),[27],-0.302
same,glycan array binding signal (z-score),[28],-0.305
same,glycan array binding signal (z-score),[29],-0.152
same,glycan array binding signal (z-score),[30],-0.283
same,glycan array binding signal (z-score),[31],-0.197
same,glycan array binding signal (z-score),[32],-0.261
same,glycan array binding signal (z-score),[33],2.34
same,glycan array binding signal (z-score),[34],-0.227
same,glycan array binding signal (z-score),[35],0.106
same,glycan array binding signal (z-score),[36],-0.048
same,glycan array binding signal (z-score),[37],-0.128
same,glycan array binding signal (z-score),[38],-0.271
same,glycan array binding signal (z-score),[39],-0.164
same,glycan array binding signal (z-score),[40],-0.153
same,glycan array binding signal (z-score),[41],-0.099

# — the supplement of paper PMC8728848
